# Assay results: PubChem BioAssay AID1347383 (Zoeller Lab, School of Medicine, Boston University, 2020)
# Calls of active or inactive are those of the source.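 Rule for the calls: active = cell survival after UV exposure 2 SD above solvent-only control wells at 10 µM, confirmed on one or two repeats; inactive = the rest.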
# Experiment: cell survival after pyrene fatty acid photosensitization – ZR-82 cells, Analyticon library, screen 2, phospholipid biosynthesis inhibitor project, primary screen (AID 1347383);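 note: survival reflects blocked phospholipid synthesis cutting uptake of the phototoxic fatty acid; compound and fatty acid exposure 3 h then viability read next day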
# Conditions: ZR-82 CHO cells, pyrene-fatty acid UV killing, CellTiter Blue; at 10 µM; peroxisome-deficient CHO-K1 variant; with DGAT-1, DGAT-2 and ACAT inhibitors
row,SMILES,outcome
1,C/C(=C\C(=O)C[C@]12C(=O)O[C@]3(C)CC[C@H]1C[C@H]23)C(N)=O,inactive
2,CSCC1OC(n2cnc3c(=O)[nH]cnc32)C(O)C1O (stereo unspecified),inactive
3,O=C(O)/C=C/c1ccc(O[C@@H]2O[C@H](CO)[C@@H](O)[C@H](O)[C@H]2O)cc1,inactive
4,C/C=C(/C)C(=O)OC1C(OC2(C)CCC3C(C4C(C)CCC42)C3(C)C)OC(C)C(O)C1O (stereo unspecified),inactive
5,Cc1cc(O)cc2c(=O)oc(CC(C)O)cc12 (stereo unspecified),inactive
6,O=C1CC2OC(C(O)c3ccccc3)C(O1)C2O (stereo unspecified),inactive
7,Cc1coc2c1CC1OC1(C)CCC1OC1(C)C2 (stereo unspecified),inactive
8,CC(=O)O[C@H]1CC[C@H](C)[C@@]2(C)[C@H](OC(C)=O)c3c(C)coc3C(=O)[C@H]12,inactive
9,O=C1CC(c2ccc(O)cc2)Oc2cc(O)ccc21 (stereo unspecified),inactive
10,CCC1C(=O)O[C@]23C=C[C@@H]4C(C(=O)O)=CO[C@H](OC12)[C@@H]43 (stereo partly specified),inactive
11,O=c1ccn(C2OC(CO)C(O)C2O)c(=O)[nH]1 (stereo unspecified),inactive
12,COc1cc(C(O)C(C)O)ccc1OC(C)Cc1cc(OC)c(OC)c(OC)c1 (stereo unspecified),inactive
13,CCOC(=O)C1C(=O)C(=O)Nc2ccccc21 (stereo unspecified),inactive
14,CC(O)C(O)/C=C/c1cccc(=O)o1 (stereo unspecified),inactive
15,C[C@H]1C=CC2=CCCC[C@@H]2[C@H]1CC[C@@H]1C[C@@H](O)CC(=O)O1,inactive
16,CCC(C)CC(=O)OC1C(=O)C(CO)C(OC)C(OC(C)=O)C1C(C)C (stereo unspecified),inactive
17,C=C1CCC2C(OC(=O)C2(O)COC(C)=O)C2C(=C)C(O)CC12 (stereo unspecified),inactive
18,CC(C)(O)C1OC1C1=CC(=O)C2(C)OC2C1O (stereo unspecified),inactive
19,CC(=O)OC1C(=O)C2C3OCC4=C3[C@@](C)(CC[C@@H]4O)CC[C@]2(C)[C@H]1C(C)C (stereo partly specified),inactive
20,Cc1c(O)cc2c(c1O)C(=O)[C@@H](O)[C@H](c1ccc(O)c(O)c1)O2,inactive
21,CCCCCCCCCCCCCCCCC1C(=O)OC(C)C1OC (stereo unspecified),inactive
